According to PubChem BioAssay AID1508622 (National Center for Advancing Translational Sciences (NCATS), 2021):

Test: Confirmatory qHTS for Identification of Small Molecule Activators of Huntingtin-Antisense Promoter Activity
Details: HEK293 HTT-AS promoter firefly luciferase reporter, 24 h; series mostly up to 57.5 µM; activity change, positive = activation: at the top concentration; active = well fitted activation curve with a large enough effect; inconclusive = small, poorly fitted or top-dose-only effect; inactive = no such curve, though single readings can be large or run the other way
In short: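 Activity normalized between vehicle control (0%) and zero RLU (-100%) from firefly luminescence (Dual-Glo). Compounds, up to 57.5 uM final, incubated 24 h at 37C on HEK293 reporter cells plated 24 h earlier.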

Activity change, positive = activation, inactive:
CCc1nc2ccc(C(=O)NCCc3ccc(OC)cc3OC)cc2nc1CC 4.01%
Cc1cccc(CCNC(=O)c2c[nH]c3ccc(S(=O)(=O)Nc4ccccc4F)cc3c2=O)c1 -39%
CCCOc1cccc(NC(=O)c2c(-c3ccccc3Cl)noc2C)c1 -24.2%
CC(C)OCc1cc(CN2CCN(c3cccc(C(F)(F)F)c3)CC2)c(O)c2ncccc12 -49.4%
COc1ccccc1C(=O)N1c2ccccc2C(C)(c2ccc(Cl)cc2)CC1(C)C (stereo not given) -40.4%
CCCCCN1C(C(=O)c2ccccc2)=C(OC(=O)CC)c2ccccc2S1(=O)=O -42.2%
COc1ccc(CNC(=O)c2oc3c(c2C)-c2nn(Cc4ccccc4Cl)cc2CC3)cc1 -26%
Cc1ccc(C)c(N2CCN(C(=O)C3CCCN(S(=O)(=O)c4ccc5c(c4)oc(=O)n5C)C3)CC2)c1 (stereo not given) -48.5%
Cc1cccc(-c2nc(SCC(=O)Nc3ccc4c(c3)OCO4)c(-c3ccccc3)[nH]2)c1 -19.4%
COc1ccc(N2CCN(C(CNC(=O)C(=O)NCc3ccc(C)cc3)c3cccnc3)CC2)cc1 (stereo not given) -43.7%
COCCNc1nc(NCc2cccc(Cl)c2)c2cnn(C)c2n1 -37.8%
O=C(Cn1c(=O)oc2cc(S(=O)(=O)N3CCCCCC3)ccc21)Nc1cccc(C(F)(F)F)c1 -27.5%
CCc1cccc(NS(=O)(=O)c2ccc3c(c2)CC(C)N3C(=O)C2CC2)c1 (stereo not given) -83.2%
O=C(C1CCC1)N1CCCc2cc(S(=O)(=O)N3CCN(c4ccccc4)CC3)ccc21 -40.8%
Cn1c(SCc2ccc(F)cc2)nc2ccc(C(=O)NCc3ccc(F)cc3)cc21 -69.3%
